Screening results: PubChem, National Center for Advancing Translational Sciences (NCATS)
In the library only some 9% were active in any assay of this set; here they are far more common.
HPGD inh – HPGD (human) dehydrogenase inhibition | purified HPGD, NADH fluorescence kinetic, PGE2 substrate | Potency, µM, inactives show top-dose activity change, negative = inhibition, usual class: inhibitors | 150,000 tested, 4.3% active; also: potency is read from the fitted curve at half-maximal effect
Target sequence (P15428 whole entry, looked up): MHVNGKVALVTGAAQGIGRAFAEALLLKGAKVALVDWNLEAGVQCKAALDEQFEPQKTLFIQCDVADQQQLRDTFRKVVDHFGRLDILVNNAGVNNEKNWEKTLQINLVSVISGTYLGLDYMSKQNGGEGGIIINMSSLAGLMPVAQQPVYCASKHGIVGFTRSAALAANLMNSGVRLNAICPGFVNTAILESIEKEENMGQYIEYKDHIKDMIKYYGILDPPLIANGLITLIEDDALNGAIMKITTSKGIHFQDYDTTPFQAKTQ
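20 nM HPGD preincubated 15 min at room temperature with compound in 50 mM Tris-HCl pH 8, 0.01% Tween 20. Started with 1 mM NAD+ and 30 uM prostaglandin E2; NADH fluorescence (360/450 nm) read 5 times over 30-s intervals, last minus first.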
IMPase inh – membrane-permeable compound that blocks inositol monophosphatase | P97697 | CHO-M1 cells, IP1 accumulation, HTRF TR-FRET ratio | inhibition (IP1 accumulation), % at 46.1 µM | 120,000 tested, under 10 active; active = well fitted curve in the direction sought with a large enough effect in the signal ratio, not every such curve was filed as active; inconclusive = small, poorly fitted or top-dose-only effect, or a change in a side signal; inactive = no such curve, though single readings can be large or run the other way; the % refers to the signal ratio;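 also: cells stimulated with carbachol in lithium chloride buffer; plate controls were DMSO basal wells for no effect and reference inhibitor wells for full effect; higher means more IMPase inhibition seen as more IP1 and lower FRET ratio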
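CHO-M1, 2000 cells/well, cultured 16–30 h; cpd up to 46 uM; carbachol (50 uM solution, stimulation buffer w/ 50 mM LiCl, pH 7.4), 30 min 37C; IP-One TR-FRET, 10 min RT; Ex 320/Em 665, 620; Hill-fit AC50.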
ALDH1A1 inh – ALDH1A1 (human) enzyme inhibition. P00352. Purified ALDH1A1, NADH fluorescence, propionaldehyde substrate. Potency, µM (highest dose often 75.3 µM), for inactives: at the top dose activity, negative = inhibition, usual class: inhibitors. 220,000 tested, 7.3% active;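 also: potency is read from the fitted curve at half-maximal effect; plate controls were no enzyme wells and a reference inhibitor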
Active calls of the source: *; ? = inconclusive; · = no result shown; [ ] = another dose, or the depositor's remark. Unless noted, calls follow the shape of the dose curve; as a rule, active = well fitted inhibition curve with a large enough effect (not every such curve was filed as active); inconclusive = small, poorly fitted or top-dose-only effect, or another doubt; inactive = no such curve, though single readings can be large or run the other way. Unless noted, % is scaled to controls: 0 for no effect and ±100 for the full control effect.

SMILES	HPGD inh	IMPase inh	ALDH1A1 inh
Cc1ccnc2nc(C(=O)OCCOc3ccc(Cl)cc3)nn12	·	·	-7%
Cc1nc2cnc(Oc3cccc(Cl)c3)nc2n(CCC#N)c1=O	-15%	·	-10%
CCOc1ccc(NC(=O)Cn2c(=O)n(CC3CCCO3)c(=O)c3ccccc32)cc1 (stereo not drawn)	·	·	-4%
O=C(Cn1c2[n+](c3ccccc31)CC(O)CS2)c1ccccc1 (stereo not drawn)	·	·	-1%
O=C(COC(=O)/C=C/C(=O)N1CCN(c2ccccc2)CC1)NC(c1ccccc1)c1ccccc1	·	·	19µM*
Cc1cc(C)cc(/C=C/C2OCC(O)C2Oc2ccc(C3CCCC3)cc2)c1 (stereo not drawn)	·	·	-1%[13.5 µM]
O=C(c1ccc(S(=O)(=O)N2CCOCC2)cc1)N1CCOCC1	·	·	-8%
O=S(=O)(NCC1CCCO1)c1ccc2oc3ccc(S(=O)(=O)NCC4CCCO4)cc3c2c1 (stereo not drawn)	-22%	-4	-1%
Cc1cc(C(F)F)n2ncc(C(=O)N3CCCCC3)c2n1	11µM*	?	0%
Cc1cccc(OCc2n[nH]c(=S)o2)c1	-4%	-1	?
CCc1nn2c(=O)c(S(=O)(=O)Nc3ccc(C(C)C)cc3)c(C)nc2s1	·	1	·
Cn1c(=O)c(-c2cccs2)nc2cnc(Oc3ccccc3)nc21	-23%	·	?
CCCC(=O)Nc1sc(Cc2ccccc2)c(C)c1C(N)=O	·	·	1.8µM*
CCC1CCCCN1C(=O)CSc1nnc(-c2c[nH]c3ccccc23)o1 (stereo not drawn)	-20%	8	13µM*
CC(C)C[C@@H](CC(=O)N[C@@H](CCCN)CC(=O)N[C@@H]1CCNC[C@H]1C(=O)N[C@H](CC(=O)N[C@@H](CCC(=O)O)CC(=O)O)Cc1c[nH]c2ccccc12)NC(=O)[C@@H]1CNCC[C@H]1N	-5%	·	-13%
CCCCC(=O)Nc1cccc(NC(=S)NC(=O)C(C)C)c1	-5%	1	-1%
O=C1c2ccccc2C(=O)N1CCCCN(C(=O)c1ccc(Cl)s1)c1ccc(Cl)cc1	-17%	·	4.5µM*
Cc1cc(C(=O)COC(=O)C2=COCCO2)c(C)n1-c1ccc2c(c1)OCO2	16µM*	14	16µM*
Cc1c(C(=O)O)c(=S)sn1CCOc1ccccc1	18µM*	9	-8%
COc1cccc(CNCCO)c1OCc1ccc(Cl)cc1	·	·	8%
Cc1cccc(N(CC(=O)NCc2ccc3c(c2)OCO3)C(=O)CCC(=O)Nc2ccccn2)c1C	-15%	14	28µM*
CCC(C)NC(=O)CSc1nnc(-c2c[nH]c3ccccc23)o1 (stereo not drawn)	·	·	3%
COc1ccc(NC(=O)N2CCCc3cccc(C)c32)cc1	·	·	-4%
COc1ccc(Br)cc1S(=O)(=O)NCCCN1CCOCC1	·	·	3%
CCc1ccc(-n2c(CSc3nnnn3-c3ccccc3)nc3ccccc3c2=O)cc1	-11%	-3	1.4µM*
SMILES	HPGD inh	IMPase inh	ALDH1A1 inh
COc1ccc(S(=O)(=O)N(C)c2ccc(C(=O)NCC3CCCO3)cc2)cc1 (stereo not drawn)	2.8µM*	1	-8%
c1nc2n(n1)C1=C(CCCC1)C1(CCCCC1)N2	·	·	-10%
CC(C)c1ccc(/C=C2\Oc3c(ccc(O)c3CN3CCN(C)CC3)C2=O)cc1	·	·	-2%
CCOC(=O)c1ccc(N2C(=O)CC(Nc3ccc(CCO)cc3)C2=O)cc1 (stereo not drawn)	-23%	-4	16µM*
Cc1cccc(C(=O)N2CCN(c3ccc([N+](=O)[O-])c(N4CCOCC4)c3)CC2)c1	-16%	2	5µM*
COc1cccc(/C=N/n2c(-c3ccco3)nc3ccccc3c2=O)c1	-13%	7	?
Cc1nc2ccc(C(=O)O)cc2c2c1CC(C)S2 (stereo not drawn)	?	-15	?
CCOc1ccc(NC(=O)c2cccnc2SC)cc1	·	·	3%
COCCNC(=O)c1cc(-c2ccccc2OC)on1	?	-1	?
O=C(NN1C(=O)C2C3C=CC(C4CC34)C2C1=O)c1cccc(Cl)c1 (stereo not drawn)	-14%	·	-8%
CCc1ccccc1NC(=O)COc1cccc2ccc(C)nc12	-21%	·	2%
COc1ccccc1OCC(=O)Nc1cc(S(=O)(=O)N2CCCCC2)ccc1N1CCCCC1	-7%	·	?
CCn1c(SCC(=O)c2ccccc2)nc2ccccc2c1=O	·	·	16µM*
CCCCn1c(SCC(=O)c2ccc(O)c(O)c2)nc2ccsc2c1=O	-5%	-2	?
